# Test results from PubChem BioAssay AID651808 (Broad Institute, 2012).
# Records with an inconclusive call do not appear. Activity calls are given as the source filed them. The rule behind the calls is not given here.
# Test: dose response, DH231 delta cqsS, luminescence, dry powder (AID 651808)
# Conditions: V. cholerae DH231 delta cqsS, luxCDABE luminescence, 6 h, stronger effect = higher value
smiles,measurement,setting,value
CCn1nnc(NCc2ccc(C)cc2)n1,max activity (light induction),"at 0.35 µM, test 2",39.1% (inactive)
CC(C)c1ccc(CNc2nnnn2C)cc1,max activity (light induction),"measured here: test 1 replicate run, at 0.0042 µM, test 1",39.1%
CCCn1nnnc1NCc1ccccc1Cl,max activity (light induction),"measured here: test 1 replicate run, at 0.35 µM, test 1",43.6%
